Results with a measured potency or affinity are listed apart.
Legend:
Staphylococcus aureus = conditions: Concentration 20 uM; ASSAY_TEST Inhibition of Bacterial Growth; detection method Absorption (OD600); MEDIA CAMHB; plate type 384well; NBS; CORNING #3640; time 18 hr
Escherichia coli = conditions: Concentration 20 uM; ASSAY_TEST Inhibition of Bacterial Growth; detection method Absorption (OD600); MEDIA CAMHB; plate type 384well; NBS; CORNING #3640; time 18 hr

SMILES	Inhibition (Staphylococcus aureus)	Inhibition (Escherichia coli)
CC(COc1ccccc1Cc1ccccc1)N1CCCCC1.O=P(O)(O)O (centres undefined)	12.26%	7.84%
CC(O)CO.N[C@@H](C(=O)N[C@@H]1C(=O)N2C(C(=O)O)=C(CSc3c[nH]nn3)CS[C@H]12)c1ccc(O)cc1	31.82%	5.65%
Cl.Clc1cccc(Cl)c1NC1=NCCN1 [CLONIDINE HYDROCHLORIDE]	11.8%	4.68%
CCN(CC)CCOC(=O)c1ccc(N)cc1.Cl [PROCAINE HYDROCHLORIDE]	7.14%	4.36%
CCCOc1ccc(C(=O)OCCN(CC)CC)cc1N.Cl [PROPARACAINE HYDROCHLORIDE]	-1.38%	2.71%
Nc1nc2c(ncn2COC(CO)CO)c(=O)[nH]1 [GANCICLOVIR]	7.88%	0.63%
CC[C@]1(O)C[C@@H]2CN(CCc3c([nH]c4ccccc34)[C@@](C(=O)OC)(c3cc4c(cc3OC)N(C)[C@H]3[C@@](O)(C(N)=O)[C@H](O)[C@]5(CC)C=CCN6CC[C@]43[C@@H]65)C2)C1.O=S(=O)(O)O [VINDESINE SULFATE]	2.71%	3.57%
CC(=O)OCC(=O)[C@@]1(O)CC[C@H]2[C@@H]3CCC4=CC(=O)CC[C@]4(C)[C@H]3[C@@H](O)C[C@@]21C [HYDROCORTISONE ACETATE]	9.41%	0.56%
CC(C)NCC(O)COc1ccc(COCCOC(C)C)cc1.CC(C)NCC(O)COc1ccc(COCCOC(C)C)cc1.O=C(O)/C=C/C(=O)O (centres undefined) [BISOPROLOL FUMARATE]	7.74%	1.99%
CC(C)NCC(O)c1ccc(NS(C)(=O)=O)cc1.Cl (centres undefined) [SOTALOL HYDROCHLORIDE]	-25.28%	5.97%
O=C(O)c1cc(-c2ccc(F)cc2F)ccc1O [DIFLUNISAL]	-11.25%	6.27%
CC(C)c1ccc2oc3nc(N)c(C(=O)O)cc3c(=O)c2c1 [AMLEXANOX]	16.12%	0.07%
O=C1C(c2c(O)[nH]c3ccccc23)=Nc2ccccc21	2.27%	-3.28%
CCc1cc(C(N)=S)ccn1 [ETHIONAMIDE]	13.26%	2.06%
CC1=Nc2ccc(Cl)cc2S(=O)(=O)N1 [DIAZOXIDE]	9.13%	5.75%
Nc1nc(N)c2nc(-c3ccccc3)c(N)nc2n1	-4.86%	10.99%
O=C([O-])Cc1ccccc1Nc1c(Cl)cccc1Cl.[Na+] [DICLOFENAC SODIUM]		7.01%
Cc1ncc([N+](=O)[O-])n1CC(O)CCl (centres undefined) [ORNIDAZOLE]	10.83%	5.05%
CC1CC2C3CCC4=CC(=O)C=CC4(C)[C@@]3(Cl)C(O)CC2(C)C1(O)C(=O)CO (some centres undefined)	12.42%	5.77%
C[n+]1ccccc1/C=N/O.[Cl-] [PRALIDOXIME CHLORIDE]	12.69%	4.53%
NNC(=O)c1ccncc1 [ISONIAZID]	8.75%	0.87%
NC(=O)N1c2ccccc2C=Cc2ccccc21 [CARBAMAZEPINE]	10.71%	-3.33%
CNC(=C[N+](=O)[O-])NCCSCc1csc(CN(C)C)n1 [NIZATIDINE]	11.02%	4.27%
CN(C)CCCN1c2ccccc2Sc2ccc(Cl)cc21.Cl [CHLORPROMAZINE HYDROCHLORIDE]	10.22%	2.59%
CC(=O)OCC(CCn1cnc2cnc(N)nc21)COC(C)=O [FAMCICLOVIR]	12.23%	6.38%
CC(=O)OCC(=O)[C@@]12OC(C)(C)O[C@@H]1C[C@H]1[C@@H]3C[C@H](F)C4=CC(=O)C=C[C@]4(C)[C@@]3(F)[C@@H](O)C[C@@]12C [FLUOCINONIDE]	10.01%	-2.15%
CC(C(=O)O)c1cccc(C(=O)c2ccccc2)c1 (centres undefined) [KETOPROFEN]	6.88%	-2.29%

SMILES	Inhibition (Staphylococcus aureus)	Inhibition (Escherichia coli)
O=C1CN(/N=C/c2ccc(-c3ccc([N+](=O)[O-])cc3)o2)C(=O)[N-]1.[Na+] [DANTROLENE SODIUM]	4.1%	-9.64%
O=C(O)c1cc(/N=N/c2ccc(S(=O)(=O)Nc3ccccn3)cc2)ccc1O [SULFASALAZINE]	-13.67%	7.84%
CCCc1cc(=O)[nH]c(=S)[nH]1 [PROPYLTHIOURACIL]	17.4%	8.71%
CC(=O)O[C@H]1C[C@@H]2CC[C@@H]3[C@H](CC[C@@]4(C)[C@H]3C[C@H]([N+]3(C)CCCCC3)[C@@H]4OC(C)=O)[C@@]2(C)C[C@@H]1N1CCCCC1.[Br-] [VECURONIUM BROMIDE]	-16.09%	5.67%
CCCN(CCC)S(=O)(=O)c1ccc(C(=O)O)cc1 [PROBENECID]	13.34%	1.2%
CN(CCO)CC(O)Cn1cnc2c1c(=O)n(C)c(=O)n2C.O=C(O)c1cccnc1 (centres undefined) [XANTHINOL NIACINATE]	15.77%	-0.5%
Cl.O=C(O)/C=C/c1ccc(Cn2ccnc2)cc1	-2.16%	6.89%
O=C(O)CCNC(=O)c1ccc(N=Nc2ccc(O)c(C(=O)O)c2)cc1	1.56%	-1.37%
NS(=O)(=O)c1cc(C(=O)O)c(NCc2ccco2)cc1Cl [FUROSEMIDE]	14.48%	-0.33%
NC(=O)N1c2ccccc2CC(=O)c2ccccc21 [OXCARBAZEPINE]	15.1%	-1.4%
Cl.NC1CCN(c2cccc(Cl)n2)CC1	8.14%	8.42%
COc1ccc(CN2CCN(C(c3ccc(F)cc3)c3ccc(F)cc3)CC2)c(OC)c1OC.Cl.Cl	8.66%	-0.33%
COc1cc2nc(N3CCN(C(=O)C4CCCO4)CC3)nc(N)c2cc1OC (centres undefined) [TERAZOSIN]	8.19%	-0.53%
O=c1cnn([C@@H]2O[C@H](CO)[C@@H](O)[C@H]2O)c(=O)[nH]1 [6-AZAURIDINE]	-22.3%	4.59%
CN(C)CCOC(c1ccc(Cl)cc1)c1ccccn1.O=C(O)/C=C\C(=O)O (centres undefined) [CARBINOXAMINE MALEATE]	10.84%	3.54%
Cc1ccc(-c2cc(C(F)(F)F)nn2-c2ccc(S(N)(=O)=O)cc2)cc1 [CELECOXIB]	5.39%	6.38%
NNCCc1ccccc1.O=S(=O)(O)O [PHENELZINE SULFATE]	-0.33%	5.31%
Cc1[nH]cnc1CN1CCc2c(c3ccccc3n2C)C1=O.Cl [ALOSETRON HYDROCHLORIDE]	8.61%	9.19%
Cc1nc(=O)c2cc(CN(C)c3ccc(C(=O)N[C@@H](CCC(=O)O)C(=O)O)s3)ccc2[nH]1 [RALTITREXED]	9.09%	2.78%
Cl.NC12CC3CC(CC(C3)C1)C2 [AMANTADINE HYDROCHLORIDE]	17.85%	-0.07%
CS(=O)(=O)O.Cc1ccc(NC(=O)c2ccc(CN3CCN(C)CC3)cc2)cc1Nc1nccc(-c2cccnc2)n1 [IMATINIB MESYLATE]	11.51%	2.87%
O=[N+]([O-])c1cccc2cn[nH]c12 [7-NITROINDAZOLE]	16.98%	6.38%
CCCNC(=O)NS(=O)(=O)c1ccc(Cl)cc1 [CHLORPROPAMIDE]	17.96%	2.94%
CCC(C)(C)C(=O)O[C@H]1C[C@@H](C)C=C2C=C[C@H](C)[C@H](CC[C@@H]3C[C@@H](O)CC(=O)O3)[C@H]21 [SIMVASTATIN]		6.01%
C[C@]12C=CC(=O)C=C1CC[C@@H]1[C@@H]2[C@@H](O)C[C@@]2(C)[C@H]1CC[C@]2(O)C(=O)CO [PREDNISOLONE]	7.56%	7.41%
CCCCC(=O)O[C@H]1CC[C@H]2[C@@H]3CCc4cc(O)ccc4[C@H]3CC[C@]12C [ESTRADIOL VALERATE]	3.82%	3.72%
